Where “and” joins values, the source holds several entries; their conditions need not be identical. Equal entries are not always repeated. The campaign covered roughly 5,500 compounds. About 2,000 (36%) were called active. About 18% were inconclusive and are not listed. Cut-off read from the data, not from the text of the source: active = normalized growth mostly below about 0.91 (no sharp cut-off); inconclusive = no clear call, values can overlap the other calls; inactive = mostly above about 0.92. Some of the results follow.
Experiment: chemical genetic growth profiling, strain panel (AID 1159580);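 note: tested at 20 µM; growth read once vehicle control cultures reached saturation at 30 °C; 1 = growth at the plate median or of vehicle wells; lower values mean less growth of the strain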
Conditions: S. cerevisiae deletion strains, growth OD

Measured: normalized growth

Cc1c(N(C)CS(=O)(=O)O)c(=O)n(-c2ccccc2)n1C
inactive: locus YAL021C, strain ccr4, stronger effect = lower value 1.01 | locus YAL026C, strain drs2, stronger effect = lower value 1.01 | locus YAL030W, strain snc1, stronger effect = lower value 1.01 | locus YBL061C, strain skt5, stronger effect = lower value 1.01 | locus YBR009C, strain hhf1, stronger effect = lower value 1 | locus YBR021W, strain FUR4, stronger effect = lower value 0.991 | locus YBR023C, strain chs3, stronger effect = lower value 1.01 | locus YBR171W, strain sec66, stronger effect = lower value 1.02 | locus YBR229C, strain ROT2, stronger effect = lower value 0.989 | locus YBR231C, strain swc5, stronger effect = lower value 1.02 | locus YBR279W, strain paf1, stronger effect = lower value 1.04 | locus YCL011C, strain gbp2, stronger effect = lower value 1.01 | locus YCL016C, strain dcc1, stronger effect = lower value 1.01 | locus YCL029C, strain bik1, stronger effect = lower value 0.992 | locus YCL061C, strain MRC1, stronger effect = lower value 1.01 | locus YCL069W, strain vba3, stronger effect = lower value 1.01 | locus YCR088W, strain abp1, stronger effect = lower value 1.01 | locus YDL005C, strain med2, stronger effect = lower value 1.01 | locus YDL035C, strain GPR1, stronger effect = lower value 1 | locus YDL040C, strain nat1, stronger effect = lower value 1.01 | locus YDL074C, strain BRE1, stronger effect = lower value 1.06 | locus YDL101C, strain DUN1, stronger effect = lower value 1 | locus YDL134C, strain PPH21, stronger effect = lower value 0.979 | locus YDL185W, strain tfp1, stronger effect = lower value 0.992 | locus YDL192W, strain arf1, stronger effect = lower value 0.982 | locus YDR001C, strain nth1, stronger effect = lower value 1.01 | locus YDR069C, strain doa4, stronger effect = lower value 1.01 | locus YDR101C, strain arx1, stronger effect = lower value 1.03 | locus YDR137W, strain rgp1, stronger effect = lower value 1.01 | locus YDR159W, strain sac3, stronger effect = lower value 1 | locus YDR162C, strain NBP2, stronger effect = lower value 0.987 | locus YDR195W, strain ref2 1.01 | locus YDR297W, strain sur2, stronger effect = lower value 1.01 | locus YDR318W, strain mcm21, stronger effect = lower value 0.976 | locus YDR334W, strain swr1, stronger effect = lower value 1.01 | locus YDR335W, strain msn5, stronger effect = lower value 1.01 | locus YDR388W, stronger effect = lower value 0.982 | locus YDR392W, strain spt3, stronger effect = lower value 1.01 | locus YDR502C, strain sam2, stronger effect = lower value 1 | locus YEL003W, strain gim4, stronger effect = lower value 1.01 | locus YEL037C, strain rad23, stronger effect = lower value 1.01 | locus YEL061C, strain CIN8 (second series), stronger effect = lower value 1.02 | locus YEL061C, strain CIN8, stronger effect = lower value 0.999 | locus YER015W, strain faa2, stronger effect = lower value 1.01 | locus YER016W, strain bim1, stronger effect = lower value 1.01 | locus YER110C, stronger effect = lower value 0.994 | locus YER111C, strain swi4, stronger effect = lower value 1.01 | locus YER155C, strain BEM2 (second series), stronger effect = lower value 1.02 | locus YER155C, strain BEM2, stronger effect = lower value 0.992 | locus YER167W, strain BCK2, stronger effect = lower value 0.979 | locus YFR010W, strain ubp6, stronger effect = lower value 1.02 | locus YGL078C, strain dbp3, stronger effect = lower value 0.985 | locus YGL086W, strain mad1, stronger effect = lower value 0.995 | locus YGL167C, strain pmr1, stronger effect = lower value 1.01 | locus YGL173C, strain kem1, stronger effect = lower value 1.02 | locus YGL227W, strain vid30, stronger effect = lower value 1.01 | locus YGL240W, strain doc1, stronger effect = lower value 1.03 | locus YGL248W, strain PDE1, stronger effect = lower value 0.991 | locus YGL253W, strain hxk2, stronger effect = lower value 1.01 | locus YGR135W, strain pre9, stronger effect = lower value 0.96 | locus YGR252W, strain gcn5, stronger effect = lower value 0.968 | locus YHR013C, strain ard1, stronger effect = lower value 0.999 | locus YHR027C, strain rpn1, stronger effect = lower value 1.01 | locus YHR030C, strain SLT2, stronger effect = lower value 0.984 and 1 | locus YHR079C, strain IRE1 (second series), stronger effect = lower value 0.986 | locus YHR079C, strain IRE1, stronger effect = lower value 0.98 | locus YHR094C, strain hxt1, stronger effect = lower value 0.985 | locus YHR129C, strain ARP1, stronger effect = lower value 0.988 | locus YHR142W, strain chs7, stronger effect = lower value 1.02 | locus YHR200W, strain rpn10, stronger effect = lower value 0.981 | locus YIL066C, strain RNR3, stronger effect = lower value 0.998 | locus YIL073C, strain SPO22, stronger effect = lower value 0.997 | locus YIL125W, strain kgd1, stronger effect = lower value 0.993 | locus YIR030C, strain dcg1, stronger effect = lower value 0.982 | locus YJL092W, strain hpr5, stronger effect = lower value 1.01 | locus YJL095W, strain BCK1 (second series), stronger effect = lower value 1.02 | locus YJL095W, strain BCK1, stronger effect = lower value 1 and 0.996 | locus YJL115W, strain asf1, stronger effect = lower value 1 | locus YJL129C, strain trk1, stronger effect = lower value 1.01 | locus YJL134W, strain LCB3, stronger effect = lower value 0.986 | locus YJL154C, strain vps35, stronger effect = lower value 1.01 | locus YJL164C, strain tpk1, stronger effect = lower value 1.01 | locus YJL166W, strain qcr8, stronger effect = lower value 1.02 | locus YJL168C, strain set2, stronger effect = lower value 0.989 | locus YJL187C, strain SWE1 (second series), stronger effect = lower value 0.997 | locus YJL187C, strain SWE1, stronger effect = lower value 1.01 | locus YJR043C, strain POL32, stronger effect = lower value 1 | locus YJR066W, strain TOR1, stronger effect = lower value 0.946
